Laboratory results: PubChem BioAssay (NCI)
Values joined by “and” are separate entries in the source; they are usually repeats but may differ in a detail not shown here. Equal values may be shown once. The panel holds about 83,000 compounds, 20% with a hit somewhere; the sample as a whole holds those more often.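 Cells were grown in 96-well plates and exposed to the test compound at a single concentration for 48 hours; results are reported as percent growth, with values below 10 considered active.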 Active and inactive are the calls of the source.

test system: UACC-62 melanoma; test: NCI-60 one-dose screen, 48 h (100 = growth as untreated, 0 = no growth, -100 = all killed); settings: 10 µM unless noted

Row | SMILES | growth
1 | CC1=C2NCN(C)N=C2C(C#N)(C#N)C1(C#N)C#N | -78.8% [100 µM] (active) and -94.8% [100 µM] (active)
2 | COc1cc(Oc2c(C)c(Cl)c(OC)c(Cl)c2OC)c2c(c1Cl)COC2=O | -38% [100 µM] (active) and -9.28% [100 µM] (active)
3 | C[N+](C)(CCNC(=O)c1cccc2cc3ccccc3nc12)Cc1ccc([N+](=O)[O-])s1 | 63.1% [25 µM] (inactive) and 28.9% [25 µM] (inactive)
4 | COc1ccc2c(c1)N(C(C)=O)CN1C(=O)CCC21 (stereo not given) | 87.4% [100 µM] (inactive) and 102% [100 µM] (inactive)
5 | CNc1nc2c(C)ccc3[nH]c(N(C)C)nc3c-2n1 | 30.8% [100 µM] (inactive) and 2.14% [100 µM] (active)
6 | COc1cc(C)c2c(c1C=O)Oc1c(c(C)c(O)c3c1C(O)OC3=O)OC2=O (stereo not given) | -82.4% [100 µM] (active) and 98.2% [100 µM] (inactive)
7 | CC1C2(C)OC(=N)C(C#N)(C(c3cccc([N+](=O)[O-])c3)O2)C1(C#N)C#N (stereo not given) | 100% [100 µM] (inactive)
8 | CNC(=S)/C(=N\Nc1nc[nH]c1C(N)=O)C(N)=S | -8.08% [100 µM] (active) and 0.0251% [100 µM] (active)
9 | COC(=O)c1cc(C#N)[nH]c1-c1ccsc1 | 67.3% [100 µM] (inactive) and 25.1% [100 µM] (inactive)
10 | COC(=O)C(=O)C(C(=O)C(=O)Nc1ccc(Cl)c(Cl)c1)c1nc2ccc(C(=O)c3ccccc3)cc2[nH]c1=O (stereo not given) | 43.9% [100 µM] (inactive) and 6.66% [100 µM] (active)
